Rows were chosen to be rich in hits. Some 19% of all compounds tested hit in one or more screens of this group.
TGFb SMAD3 inh = TGF-b pathway inhibition; Potency, µM (titrated, usually from 46.1 µM), without a hit: at the top dose activity, negative = inhibition, most hits filed as inhibitors; AID 588855; HepG2 CAGA-GFP TGF-b/SMAD3 reporter, GFP fluorescence, 18 h; TGF-beta stimulated, 500 pg/mL final; 410,000 compounds, 1.2% hits; also: potency is read from the fitted curve at half-maximal effect; % is scaled to controls: 0 for no effect and ±100 for the full control effect; nearly all actives have a fitted effect of over 65% in size
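Inhibition was scored as loss of TGF-beta-induced (500 pg/mL final, 18 hours, 37 degrees C) GFP in HEPG2 cells carrying a CAGA-GFP reporter, in DMEM with 1% FBS. Well GFP was summed per cell; Activity was normalised to unstimulated and stimulated DMSO wells, then concentration-response fitting.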
DT40 TDP1 CPT = growth inhibition of DT40 Tdp1-/-;hTDP1 cells with camptothecin (screen for TDP1 inhibitors). chicken DT40 Tdp1-/-;hTDP1 cells + 20 nM CPT, ATP luminescence, 48 h. Potency, µM (highest dose often 46.2 µM), for inactives: at the top dose activity change, negative = growth inhibition, actives largely listed as inhibitors. 420,000 compounds, 12% hits. AID 686979; also: potency is read from the fitted curve at half-maximal effect; % is scaled to controls: 0 for no effect and ±100 for the full control effect; nearly all actives have a fitted effect of over 55% in size
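Chicken DT40 Tdp1-/- cells stably complemented with human TDP1 were seeded at 400 cells/well in medium containing 20 nM camptothecin, exposed to pin-transferred compounds, and grown at 37 °C for at least 48 hr. Viability was read as ATP luminescence.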
S-ASM inh = blocks human secretory acid sphingomyelinase; Potency, µM (highest dose often 57.5 µM), inactives show top-dose activity change, negative = inhibition, most hits filed as inhibitors; AID 504937; P17405; 340,000 compounds, 0.006% hits; placental ASM, HMU-PC fluorogenic substrate, 60 min; also: potency is read from the fitted curve at half-maximal effect
Target sequence (P17405 47-631 limits assumed): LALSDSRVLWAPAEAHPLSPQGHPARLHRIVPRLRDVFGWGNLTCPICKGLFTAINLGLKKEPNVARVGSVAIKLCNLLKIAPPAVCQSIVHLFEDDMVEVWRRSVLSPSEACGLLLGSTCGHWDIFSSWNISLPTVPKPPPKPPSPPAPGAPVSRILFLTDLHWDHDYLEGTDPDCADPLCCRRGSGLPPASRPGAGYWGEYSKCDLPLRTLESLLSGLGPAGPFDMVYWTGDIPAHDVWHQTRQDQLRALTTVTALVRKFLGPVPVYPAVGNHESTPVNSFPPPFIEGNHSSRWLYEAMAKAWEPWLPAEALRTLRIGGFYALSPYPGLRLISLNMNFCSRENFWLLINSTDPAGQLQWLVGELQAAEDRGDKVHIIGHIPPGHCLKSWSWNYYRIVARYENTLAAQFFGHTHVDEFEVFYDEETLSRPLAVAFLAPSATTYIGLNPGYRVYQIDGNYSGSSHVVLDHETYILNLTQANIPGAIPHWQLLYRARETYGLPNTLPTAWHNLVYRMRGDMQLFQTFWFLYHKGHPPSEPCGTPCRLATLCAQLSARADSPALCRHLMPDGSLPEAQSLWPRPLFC
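Steps: dispense placental human ASM, pin compound, wait 10 min at room temperature, add HMU-PC0 substrate at 9 uM final, incubate 60 min at 37 °C, add stop solution raising pH to 10, read fluorescence.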
DT40 TDP1 no CPT = qHTS for Inhibitors of human tyrosyl-DNA phosphodiesterase 1 (TDP1): qHTS in cells in absence of CPT; DT40 Tdp1-/- hTDP1 cells, no CPT, ATP luminescence, 48 h; Potency, µM (series often up to 46.2 µM), for the others: top-dose activity change, negative = growth inhibition, hits mostly inhibitors; 420,000 compounds, 15% hits; AID 686978, 2013; also: potency is read from the fitted curve at half-maximal effect; % is scaled to controls: 0 for no effect and ±100 for the full control effect; nearly all actives have a fitted effect of over 55% in size
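Luminescent ATP content (CellTiter-Glo) served as the growth readout. Knockout chicken DT40 cells expressing human TDP1 were exposed to compounds without camptothecin for a minimum 48 hr at 37 °C.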
IL1B secr inh = inflammasome signaling inhibition, IL-1 beta readout | THP-1 LPS/ATP IL-1B secretion, AlphaLISA, 16 h; active compounds read low | activity change, % at 57.5 µM | 360,000 compounds, 4.7% hits; in the data active = activity change below about -50%; inconclusive = mostly about -30% to -49%; also: % is scaled to controls: 0 for no effect and ±100 for the full control effect
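THP-1 cells pretreated 1 hr with compounds (up to 57.5 uM final), then stimulated with LPS (250 ng/mL final) plus ATP (1.25 mM final); secreted IL-1B measured by AlphaLISA after 16 hr, decreased signal indicating inhibition.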
HepG2 tox = counter-screen for TGF-b inhibitors: cytotoxicity in HepG2 cells | Potency, µM (series often up to 46.1 µM), for inactives: top-dose activity change, negative = cytotoxicity, most hits filed as cytotoxic | 410,000 compounds, 0.76% hits | HepG2 CAGA-GFP viability, ATP luminescence, 18 h; also: potency is read from the fitted curve at half-maximal effect
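HepG2 CAGA-GFP cells (1000/well, DMEM with 1% FBS) received compound, then TGF-beta at 500 pg/mL final, and were incubated 18 hours at 37 degrees C. Viability was read by CellTiter-Glo luminescence. Media-only wells were set as complete cell-killing and DMSO as no toxicity.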
Active calls of the source: *; ? = inconclusive; . = no result given. Unless noted, calls follow the shape of the dose curve; as a rule, active = well fitted curve in the direction sought with a large enough effect; inconclusive = small, poorly fitted or top-dose-only effect, or another doubt; inactive = no such curve, though single readings can be large; an effect the other way counts as inactive or inconclusive.

SMILES | TGFb SMAD3 inh | DT40 TDP1 CPT | S-ASM inh | DT40 TDP1 no CPT | IL1B secr inh | HepG2 tox
COc1ccc(C(O)c2nc(-c3ccc(OC)c(OC)c3)cs2)cc1 (stereo unspecified) | -1% | 13µM* | . | 18µM* | -2 | 5%
CC(=O)Nc1ccc(S(=O)(=O)NNC(=O)c2cc3c4ccccc4n(C)c3s2)cc1 | -5% | 5.2µM* | -2% | 5.2µM* | -5 | -15%
Cc1ccc(S(=O)(=O)c2cn(C)c3cc(N4CCCCC4)c(F)cc3c2=O)cc1 | -24% | ? | . | ? | . | -9%
Cc1ccccc1-c1nc(CN2CCC(C(=O)N3CCN(c4ccccn4)CC3)CC2)c(C)o1 | -17% | 23µM* | 3% | ? | 0 | -41%
COc1cc(/C=C/C(=O)OCC(=O)NCc2ccc(F)cc2)ccc1O | 2% | 2.6µM* | 1% | 2.3µM* | 67 | -5%
Nc1c(Br)cc(Br)c2c1[nH]c(=O)c1ccccc12 | -8% | ? | . | ? | 26 | 0%
Cn1c(=O)c2c(nc(Cl)n2CC(=O)N2CCCCC2)n(C)c1=O | 0% | 6% | 0% | -7% | 19 | 9%
COc1cccc(CNC(=O)C(CC(C)C)NC(=O)c2ccccc2C)c1 (stereo unspecified) | 21% | 12% | 6% | -21% | 8 | 9%
COc1ccc(/C=N\NC(=O)COc2ccccc2Cl)cc1Cn1nc(C)cc1C | ? | ? | -2% | 23µM* | -2 | -50%
CC(C)COC(=O)N1CCCCC1c1cc(C(=O)NCc2ccccc2)no1 (stereo unspecified) | 13% | 18µM* | . | ? | -10 | 3%
CCNS(=O)(=O)c1ccc(CCC(=O)N2CCC(C)CC2)cc1 | 4% | 4% | -2% | 4% | 0 | -34%
Cc1cc(Br)cn2c(Cc3ccsc3)c(C3CCCCC3)nc12 | 3% | ? | . | ? | 0 | 8%
CCC(=O)c1ccc(OCC(=O)OCC(=O)NCC2CCCCC2)cc1 | 0% | 2% | 1% | -4% | 3 | -9%
Cc1ccc(-n2nnnc2SCC(=O)NC2CCCc3ccccc32)cc1 (stereo unspecified) | -19% | ? | 1% | 18µM* | 1 | -8%
Cc1cc2cc(CN(CC3CCCO3)C(=S)NCc3ccco3)c(=O)[nH]c2cc1C (stereo unspecified) | ? | ? | -9% | 16µM* | -75* | -3%
O=C(NCC1CCCO1)c1cc(S(=O)(=O)N2CCCCC2)ccc1Cl (stereo unspecified) | -5% | 24% | -4% | 5% | 19 | -20%
O=C(NCCCNC(=O)c1ccc(-c2cc(Cl)ccc2Cl)o1)c1cnccn1 | -6% | ? | -2% | ? | -9 | -9%
COc1cccc(/C=N/n2c(SC)nnc2-c2ccccc2)c1O | 4% | 10µM* | 1% | 16µM* | 40 | 3%
Cc1cccc(CCNC(=O)C2CCCN(c3cnccn3)C2)c1 (stereo unspecified) | 13% | -4% | 23% | ? | 0 | 4%
CC(C)(C)NC(=O)Nc1ccc(Cn2cc(C(F)(F)F)ccc2=O)cc1 | 4% | 21µM* | -3% | ? | 14 | 3%
O=C(O)C[C@@H](CNC(=O)COc1ccc2ccc(=O)oc2c1)c1ccc(Cl)cc1 | 12% | -9% | 23% | 3% | -4 | 14%
COc1ccc(CNC(=O)c2cccc3c(-c4cnn(C)c4)coc23)cc1OC | 8% | ? | . | ? | ? | -3%

Screening results from PubChem BioAssay.
